The list is not random: actives were taken first. Their share in the collection is about 11%.
USP17 block = inhibitors of human USP17 deubiquitinase; purified USP17, Ub-rhodamine cleavage fluorescence, 3 h; inhibition, % at 50 µM; 6.5% of 47,000 active; AID 1645855, 2021
OTUD3 block = inhibitors of human OTUD3 deubiquitinase; OTU domain-containing protein 3 (Homo sapiens), Q5T2D3; purified OTUD3, Ub-rhodamine fluorescence, 2 h; inhibition, % at 25 µM; 0.7% of 47,000 active
Target sequence (Q5T2D3 whole entry, looked up, the tested form may be a part): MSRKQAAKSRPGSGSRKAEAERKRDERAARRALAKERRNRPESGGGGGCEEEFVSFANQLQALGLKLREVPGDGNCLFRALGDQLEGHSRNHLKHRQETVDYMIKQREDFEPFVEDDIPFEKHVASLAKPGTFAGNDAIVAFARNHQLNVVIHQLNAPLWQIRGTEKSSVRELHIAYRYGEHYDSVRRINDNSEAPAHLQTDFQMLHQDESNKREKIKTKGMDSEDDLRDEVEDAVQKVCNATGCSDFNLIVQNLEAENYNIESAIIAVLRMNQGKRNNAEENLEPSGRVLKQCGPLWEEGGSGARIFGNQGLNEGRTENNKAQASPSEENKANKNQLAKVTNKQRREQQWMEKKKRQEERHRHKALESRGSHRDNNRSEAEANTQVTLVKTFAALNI
USP28 inh = inhibitors of human USP28 deubiquitinase | Ubiquitin carboxyl-terminal hydrolase 28 (Homo sapiens), Q96RU2 | purified USP28, Ub-rhodamine cleavage fluorescence, 30 min | inhibition, % at 25 µM | 3% of 47,000 active | AID 1645857, 2021
USP30 inh = inhibitors of human USP30 deubiquitinase; Ubiquitin carboxyl-terminal hydrolase 30 (Homo sapiens), Q70CQ3; purified USP30, Ub-rhodamine cleavage fluorescence; inhibition, % at 25 µM; 5.3% of 47,000 active; AID 1645860, 2021
Numbers stand for hits; n = inactive; x = no result shown. Rule as the data show it: active = inhibition above about 30%; inactive = the rest.

SMILES | USP17 block | OTUD3 block | USP28 inh | USP30 inh
CNc1nc(C2CCN(C(=O)C3(c4cccc(C)c4)CCOCC3)C2)nc2c1CCN(C)C2 (centres undefined) | x | n | n | n
Cc1ccc(NC(=O)c2cnc(N3CCOCC3)nc2)cc1C | n | n | n | n
O=[N+]([O-])c1cccc(-c2nnc(-c3ccccn3)o2)c1 | n | n | n | n
CCn1ccc2c(cc(C(=O)Nc3cccc(OC)c3)n2C)c1=O | n | n | 83.0 | n
Cc1cc(C2CCCN2S(=O)(=O)c2ccc(Cl)cc2)no1 (centres undefined) | n | n | n | n
CCOc1ccccc1NC(=O)Cn1c(=O)n(CCC(=O)NC2CCCC2)c(=O)c2ccccc21 | 41 | n | n | n
O=C(CCc1ccc(S(=O)(=O)N2CCOCC2)cc1)OCC(=O)c1ccc(-c2ccccc2)cc1 | n | n | n | 31.1
O=C(C1CC1)N1CCC2(CC1)OC(C(=O)N1CCCCC1)Cn1ccnc12 (centres undefined) | n | n | n | n
Cc1cc(-c2cnc(N(C)C)nc2-c2ccc(CNC(=O)Cc3ccc(F)cc3)cc2)on1 | 63.5 | n | n | n
CCc1ccc(NC(=O)c2sc3ncnc(N4CCN(C)CC4)c3c2C)cc1 | n | n | 35 | n
Cc1ccc(C(=O)NCCc2nc(-c3ccc4c(c3)OCO4)n[nH]2)cc1F | 47 | n | n | 69
Fc1cccc(Oc2nc(CN3CCOCC3)nc3sc4c(c23)CCCC4)c1 | n | n | n | n
COc1ccc(S(=O)(=O)N2CC[C@@H]3[C@H]2C(=O)N(C)[C@@H](C)C(=O)N3C)cc1 | n | n | n | n
CC(C)c1ccc(CN2CCC(c3nnc(-c4cnccn4)o3)CC2)cc1 | n | n | n | n
O=C(CNCc1cccc(Cl)c1)N1CCc2ccccc2C1 | 46 | n | n | n
CC(C)N1CC2CN(C(=O)CN3CCOCC3)CCN2Cc2ccccc21 (centres undefined) | n | n | n | n
CC(=O)Nc1ccc(-n2cnc(C(=O)NCc3ccc(F)cc3)c2)nc1 | n | n | n | n
Nc1cc2nc3ccccc3oc-2cc1=O | 45 | n | n | n
Cc1cc(C)cc(C(=O)Nc2nnc(C3CCCCC3)s2)c1 | n | n | n | n
Cc1cccc2c(=O)n(C3CCN(S(=O)(=O)c4ccccc4)CC3)cnc12 | 43.7 | n | n | n
Cc1cc(C)c2c(c1)[C@]1(C(=O)N2)[C@@H]2C(=O)N(Cc3ccccc3)C(=O)[C@@H]2[C@@H]2CCCN21 | n | n | n | n
Cc1ccc(-n2ncc(C(=O)NCc3cccnc3)c2C2CCNCC2)cc1 | n | n | n | n
COc1cccc(C(c2sc3ncnn3c2O)N2CCC3(CC2)OCCO3)c1 (centres undefined) | n | n | n | n
CCOC(=O)c1c(C)nn(-c2ccc(NC(=O)Nc3ccc(Cl)cc3)cc2)c1C | n | n | n | n
CN(Cc1ccccc1)S(=O)(=O)c1cc2c(cc1Cl)NC(=O)CO2 | n | n | n | n
SMILES | USP17 block | OTUD3 block | USP28 inh | USP30 inh
O=S1(=O)NC2(CCN(Cc3ccccn3)CC2)Nc2ccccc21 | n | n | n | n
O=C(NCc1ccc2c(c1)OCO2)C1(c2ccccc2)CCCC1 | n | n | n | n
O=C(NCCc1c[nH]c2ccccc12)C1CCC(CNS(=O)(=O)c2ccccc2)CC1 (centres undefined) | n | n | n | n
Cc1cc(OCC(=O)Nc2ccc(C#N)cc2)nc(-c2ccc(F)cc2)n1 | n | n | n | n
CCCCCN1CC(=O)N2CS(=O)(=O)C[C@H]2C1=O | n | n | n | n
CCc1nnc2c(NC(=O)Cc3ccc(OC)c(Cl)c3)cccn12 | n | n | 47 | n
Cc1ccc(-c2cc(C(=O)Nc3cccc(C)c3)[nH]n2)cc1 | n | n | n | n
COc1ccccc1CN(C(=O)c1ccco1)C(C(=O)NC1CCCC1)c1ccc(C(C)C)cc1 (centres undefined) | n | n | n | 35.1
Cc1cccc(-n2c(Cc3cc(=O)[nH]c(=O)[nH]3)nnc2SCC(=O)Nc2ccc(F)cc2F)c1 | n | n | n | n
CCc1ccc2nc(NC(=O)C3(c4ccccc4)CC3)sc2c1 | n | n | n | n
Cc1noc(-c2cc(=O)n(CC(=O)Nc3ccccc3C)c3ccccc23)n1 | 45 | n | n | n
CC(Nc1ncnc2c1sc1nc(N3CCOCC3)c3c(c12)CCC3)c1ccccc1 (centres undefined) | 51 | n | n | n
CCOc1ccccc1NC(=O)N1CCCN(c2ncccc2C#N)CC1 | n | n | n | n
Cc1nnc(NC(=O)c2coc(NC(=O)c3ccccc3)n2)s1 | n | n | n | n
COc1cccc(S(=O)(=O)N2CCCn3nnc(COCC4CC4)c3C2)c1 | n | n | n | n
Cc1cccc(NC(=O)CSCC(=O)Nc2cccc3ccccc23)c1 | n | n | n | n
Cc1nccnc1CCC1COCCN1C(=O)c1n[nH]c2ccccc12 (centres undefined) | n | n | n | n
Fc1cccc(-n2cc(-c3noc(-c4ccc[nH]4)n3)nn2)c1 | 43.1 | n | 46.0 | 77.0
O=c1[nH]ccn2nc3c(c12)CCc1ccccc1-3 | 36 | n | x | x
O=C(Nc1nccs1)C1c2ccccc2C(=O)N(c2ccccc2)C12CCCCC2 (centres undefined) | 34.3 | n | n | n
CC(=O)N1CCN(c2oc(-c3ccc(COc4ccc(C)cc4)o3)nc2C#N)CC1 | n | n | n | n
Cc1cccc(C(=O)N2CCCC3(CCCN3C)C2)c1 (centres undefined) | n | n | n | n
COc1ccccc1OCC(=O)Nc1ccc2c(c1)CN(C(=O)c1ccco1)CC2 | 32.8 | n | 35.8 | n
Cc1ccc(S(=O)(=O)N(C)c2c(C)ccc(S(=O)(=O)N3CCCCC3)c2C)cc1 | n | n | n | 30
COc1ccc(-c2cc3nc([C@H](C)NC(=O)Cc4cccc(F)c4)nn3cn2)cc1 | 36.8 | n | n | 59.5
SMILES | USP17 block | OTUD3 block | USP28 inh | USP30 inh
Cc1cc(=O)n(CC(=O)NCc2ccc(F)cc2F)c(N2CCOCC2)n1 | n | n | n | n
CCOc1ccc(C(=O)N2CCC(Nc3cccnc3)C2)cc1 (centres undefined) | n | n | n | n
CCOc1ccc(CC(=O)Nc2ccc(-c3cn4cccnc4n3)cc2)cc1 | 68 | n | 44 | n
O=C(CCSCc1cccc(F)c1)NCCc1ccc(Cl)cc1 | n | n | n | 37
Cc1ccccc1CNC(=O)c1ccc(-c2ccc(N3CCCC3)nn2)cc1 | 47.7 | n | n | n
CCCCNC(=O)c1ccc(Nc2cc(C)nc3nc(-c4cccnc4)nn23)cc1 | n | n | n | 47
Cc1ccc(C(C)C)cc1OCCOCCN1CCNCC1 | n | n | 59.5 | n
OC(CN1CCN(c2ccc(F)cc2)CC1)c1ccc2c(c1)CCN2 (centres undefined) | 58.0 | n | n | 60.6
Cc1ccc(NC(=O)N2CC(c3nc(Cc4ccccc4)no3)C2)cc1 | n | n | n | n
COc1ccc(-c2ocnc2C(=O)NCc2cccc(OC)c2)cc1 | n | n | 43.9 | n
CC1CC(=O)Nc2ccccc2N1S(=O)(=O)c1ccc(C#N)cc1 (centres undefined) | n | n | n | 55
